Assay results taken from PubChem BioAssay (NCI).
Compounds without any hit were thinned out: in the full panel of roughly 83,000, 20% have a hit.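 Negative percent growth values reflect cell death: -40 means 40% of the cells present at the start died, and -100 means all died.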 The source made the active and inactive calls. Rule for the calls: active = growth percent below 10; inactive = the rest.

What was measured:
Assay in all cases: NCI-60 one-dose screen, 48 h (100 = growth as untreated, 0 = no growth, -100 = all killed)
Conditions in all cases: 10 µM
NCI-H23 lung = test system: NCI-H23 lung
NCI-H226 lung = test system: NCI-H226 lung
NCI-H322M lung = test system: NCI-H322M lung
HOP-62 NSCLC = test system: HOP-62 NSCLC
NCI-H460 lung = test system: NCI-H460 lung
NCI-H522 lung = test system: NCI-H522 lung
A549/ATCC NSCLC = test system: A549/ATCC NSCLC
786-0 renal = test system: 786-0 renal
COLO 205 colon = test system: COLO 205 colon
DU-145 prostate = test system: DU-145 prostate
K-562 leukemia = test system: K-562 leukemia
MALME-3M melanoma = test system: MALME-3M melanoma
MDA-MB-231 breast = test system: MDA-MB-231 breast
RXF 393 renal = test system: RXF 393 renal
SF-268 CNS = test system: SF-268 CNS
SF-295 CNS = test system: SF-295 CNS
SF-539 CNS = test system: SF-539 CNS
UACC-257 melanoma = test system: UACC-257 melanoma
M14 melanoma = test system: M14 melanoma
HCT-15 colon = test system: HCT-15 colon

Measured: growth

CN(C)c1ccc(/C=C/C=N/NC(=O)c2cc(O)c(O)c(O)c2)cc1
inactive: NCI-H23 lung 99.6% | NCI-H226 lung 101% | NCI-H322M lung 93.7% | HOP-62 NSCLC 103% | NCI-H460 lung 107% | A549/ATCC NSCLC 98% | 786-0 renal 103% | COLO 205 colon 94.1% | DU-145 prostate 109% | K-562 leukemia 27.1% | MALME-3M melanoma 88.9% | MDA-MB-231 breast 85.4% | RXF 393 renal 99.4% | SF-268 CNS 94.6% | SF-295 CNS 103% | SF-539 CNS 89.8% | UACC-257 melanoma 92.8% | M14 melanoma 96.9% | HCT-15 colon 94.2%
active: NCI-H522 lung -31.8%

CN(C)c1ccc(N=C2C=CC(=O)c3ccccc32)cc1
active: DU-145 prostate -58% | MALME-3M melanoma -11.2% | M14 melanoma -18.2%
inactive: NCI-H23 lung 35.1% | NCI-H226 lung 91.7% | NCI-H322M lung 14.9% | HOP-62 NSCLC 82.5% | NCI-H460 lung 15.3% | NCI-H522 lung 48.2% | A549/ATCC NSCLC 28% | 786-0 renal 90.3% | COLO 205 colon 11.8% | K-562 leukemia 69.8% | MDA-MB-231 breast 59.5% | RXF 393 renal 81.2% | SF-268 CNS 73.9% | SF-295 CNS 60.5% | SF-539 CNS 88.7% | UACC-257 melanoma 65.3% | HCT-15 colon 53.5%

CC(=O)c1nc2ccccc2n1CCN1CCN(C)CC1
active: NCI-H522 lung 0.166% | COLO 205 colon 2.73% | DU-145 prostate -3.03%
inactive: NCI-H23 lung 46.2% | NCI-H226 lung 90.9% | NCI-H322M lung 31.9% | HOP-62 NSCLC 41% | NCI-H460 lung 13.1% | A549/ATCC NSCLC 31.2% | 786-0 renal 78.6% | K-562 leukemia 15.3% | MALME-3M melanoma 17.6% | MDA-MB-231 breast 42.9% | RXF 393 renal 48% | SF-268 CNS 48.1% | SF-295 CNS 153% | SF-539 CNS 35.3% | UACC-257 melanoma 49.8% | M14 melanoma 20.5% | HCT-15 colon 98.9%

CSc1nc(=O)n(Cc2ccc(Cl)cc2)c(=O)[nH]1
inactive: NCI-H23 lung 100% | NCI-H226 lung 108% | NCI-H322M lung 127% | HOP-62 NSCLC 92.1% | NCI-H460 lung 108% | NCI-H522 lung 90.7% | A549/ATCC NSCLC 99.1% | 786-0 renal 101% | COLO 205 colon 104% | DU-145 prostate 104% | K-562 leukemia 96.1% | MALME-3M melanoma 105% | MDA-MB-231 breast 104% | RXF 393 renal 115% | SF-268 CNS 102% | SF-295 CNS 146% | SF-539 CNS 101% | UACC-257 melanoma 102% | M14 melanoma 106% | HCT-15 colon 103%

O=C(Nc1ccc(CO)cc1)c1ccccc1Nc1ccnc(C(F)(F)F)c1
inactive: NCI-H23 lung 96.5% | NCI-H226 lung 105% | NCI-H322M lung 113% | HOP-62 NSCLC 95.4% | NCI-H460 lung 103% | NCI-H522 lung 93.7% | A549/ATCC NSCLC 99.5% | 786-0 renal 102% | COLO 205 colon 104% | DU-145 prostate 106% | K-562 leukemia 93.7% | MALME-3M melanoma 92.5% | MDA-MB-231 breast 96.9% | RXF 393 renal 120% | SF-268 CNS 99.3% | SF-295 CNS 111% | SF-539 CNS 101% | UACC-257 melanoma 102% | M14 melanoma 99.8% | HCT-15 colon 103%

CN(C)CCN=c1nc2c(c(N)n1-c1ccccc1)c(=S)n(-c1ccccc1)c(=S)n2-c1ccccc1
inactive: NCI-H23 lung 67.6% | NCI-H226 lung 82.3% | NCI-H322M lung 58.5% | NCI-H522 lung 34.2% | A549/ATCC NSCLC 35.3% | DU-145 prostate 45% | SF-268 CNS 24% | HCT-15 colon 18.8%
active: HOP-62 NSCLC 6.19% | NCI-H460 lung 3.8% | 786-0 renal -83.5% | COLO 205 colon 6.65% | K-562 leukemia -11.4% | MALME-3M melanoma -89.5% | MDA-MB-231 breast -13% | RXF 393 renal -39.1% | SF-295 CNS -61.5% | SF-539 CNS -86.9% | UACC-257 melanoma -74.6% | M14 melanoma -84.4%

Cc1ccc(NC(=O)Nc2cccnc2)cc1NC(=O)Nc1cccnc1
active: NCI-H522 lung -37.3%
inactive: NCI-H23 lung 88.4% | NCI-H226 lung 95.3% | NCI-H322M lung 100% | HOP-62 NSCLC 117% | NCI-H460 lung 85.9% | A549/ATCC NSCLC 30.8% | 786-0 renal 94.8% | COLO 205 colon 118% | DU-145 prostate 98.2% | K-562 leukemia 57.4% | MALME-3M melanoma 102% | MDA-MB-231 breast 92.8% | RXF 393 renal 82.7% | SF-268 CNS 96.8% | SF-295 CNS 77.9% | SF-539 CNS 87.5% | UACC-257 melanoma 10.9% | M14 melanoma 91.6% | HCT-15 colon 84%

O=C(N/N=C/c1ccccc1)C(Oc1ccccc1)c1ccccc1 (stereo not given)
inactive: NCI-H23 lung 89.1% | NCI-H226 lung 97.5% | NCI-H322M lung 94.2% | HOP-62 NSCLC 95% | NCI-H460 lung 94.5% | NCI-H522 lung 65.5% | A549/ATCC NSCLC 111% | 786-0 renal 107% | COLO 205 colon 109% | DU-145 prostate 107% | K-562 leukemia 79% | MALME-3M melanoma 71.8% | MDA-MB-231 breast 102% | RXF 393 renal 100% | SF-268 CNS 97.1% | SF-295 CNS 93.7% | SF-539 CNS 93.7% | UACC-257 melanoma 96.7% | M14 melanoma 95.6% | HCT-15 colon 91.9%

Cc1cccc2c(NCCN(C)C)c3cccc(C(=O)NCCN(C)C)c3nc12
active: NCI-H23 lung 6.76% | NCI-H322M lung -5.21% | HOP-62 NSCLC 4.88% | NCI-H460 lung -13.2% | NCI-H522 lung -43.7% | COLO 205 colon 0.559% | DU-145 prostate -20.1% | K-562 leukemia -24.5% | MALME-3M melanoma 7.06% | MDA-MB-231 breast 5.41% | RXF 393 renal 8.33% | SF-295 CNS 7.5% | UACC-257 melanoma -20.6% | HCT-15 colon -46.5%
inactive: NCI-H226 lung 22.4% | A549/ATCC NSCLC 16.2% | 786-0 renal 14.5% | SF-268 CNS 11.3% | SF-539 CNS 11.6% | M14 melanoma 11.7%

CN(C)c1ccc(-c2cc(-c3cccc(NS(C)(=O)=O)c3)nc(N)c2C#N)cc1
inactive: NCI-H23 lung 21.5% | NCI-H226 lung 39.6% | NCI-H322M lung 21.1% | HOP-62 NSCLC 44.1% | A549/ATCC NSCLC 25.9% | 786-0 renal 31% | K-562 leukemia 10.9% | RXF 393 renal 20.3% | SF-268 CNS 20.8% | UACC-257 melanoma 80.4% | M14 melanoma 11.6% | HCT-15 colon 24%
active: NCI-H460 lung 5.32% | NCI-H522 lung 7.63% | COLO 205 colon -71.2% | DU-145 prostate -25.5% | MALME-3M melanoma -7.09% | MDA-MB-231 breast -8.96% | SF-295 CNS 0.228% | SF-539 CNS 3.52%

Cc1c(Cl)cccc1NC(=O)c1sc2nc3c(cc2c1N)C(=O)CCC3
inactive: NCI-H23 lung 16.4% | NCI-H226 lung 55.8% | NCI-H322M lung 27.8% | HOP-62 NSCLC 34% | A549/ATCC NSCLC 16.7% | 786-0 renal 37.7% | MALME-3M melanoma 40.1% | MDA-MB-231 breast 12.6% | SF-268 CNS 37.4% | UACC-257 melanoma 48.1% | HCT-15 colon 21%
active: NCI-H460 lung 4.71% | NCI-H522 lung -28.4% | COLO 205 colon -30% | DU-145 prostate -17.7% | K-562 leukemia 7.09% | RXF 393 renal -16.4% | SF-295 CNS -8.15% | SF-539 CNS -40.7% | M14 melanoma 3.72%

O=C1Nc2ccccc2C1=NC1CCCCC1
inactive: NCI-H23 lung 95.2% | NCI-H226 lung 92% | NCI-H322M lung 90.3% | HOP-62 NSCLC 88.3% | NCI-H460 lung 105% | NCI-H522 lung 70.4% | A549/ATCC NSCLC 103% | 786-0 renal 93.6% | COLO 205 colon 96.5% | DU-145 prostate 110% | K-562 leukemia 100% | MALME-3M melanoma 90.9% | MDA-MB-231 breast 103% | RXF 393 renal 107% | SF-268 CNS 96% | SF-295 CNS 98.3% | SF-539 CNS 99.7% | UACC-257 melanoma 100% | M14 melanoma 106% | HCT-15 colon 105%

COc1ccc2c(c1)O/C(=C\c1ccc([N+](=O)[O-])o1)C2=O
active: NCI-H23 lung -3.07% | HOP-62 NSCLC -12.4% | NCI-H460 lung -20.9% | NCI-H522 lung -63% | A549/ATCC NSCLC -10.9% | 786-0 renal -27.3% | COLO 205 colon -79.4% | DU-145 prostate -11.1% | K-562 leukemia 2.05% | MALME-3M melanoma -37.1% | MDA-MB-231 breast 8.07% | RXF 393 renal -74% | SF-268 CNS -5.87% | SF-295 CNS 9.85% | SF-539 CNS -43.2% | UACC-257 melanoma -13.1% | M14 melanoma -15.5% | HCT-15 colon 2.39%
inactive: NCI-H226 lung 22.3% | NCI-H322M lung 41.5%
